# Data reported in article PMC5540273 (PLoS ONE, 2017).
# Tested on: JAK2(JH1domain-catalytic)
# 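Also: kd values determined as follow-up on hits from a single-replicate KINOMEscan panel screen.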
row,SMILES,Kd [nM]
1,Fc1cccc(COc2ccc(Nc3ncnc4sc(-c5ccc[nH]5)cc34)cc2Cl)c1 [GW707818],> 10000
2,Nc1nc(-c2ccc3c(N)n[nH]c3c2)cc(N2CCC[C@@H](C(=O)Nc3ccccc3)C2)n1.O=C(O)C(F)(F)F.O=C(O)C(F)(F)F [GSK2288359],> 10000
3,C[C@@H]1CCN(C(=O)CO)C[C@@H]1N(C)c1ncnc2[nH]ccc12,11
4,Cl.c1ccc(Cn2ccc3cc(Nc4ncnc5ccccc45)ccc32)cc1 [GW275568],> 10000

# Tested on: T1, JNK3
# T1 construct: gene MAPK10
row,SMILES,Kd [nM]
1,COC(=O)c1c(-c2ccccc2)c2cc(Cl)ccc2c(=O)n1Cc1ccc(S(C)(=O)=O)cc1,14
2,CN1CCC(n2cnc(-c3ccc(F)cc3)c2-c2ccnc(NC3CCNCC3)n2)CC1 [SB-229482],140
3,CCc1nc(-c2cccc(C)c2)c(-c2ccnc(NC(=O)c3ccccc3)c2)s1,190
